Active and inactive are the calls of the source. The calls were made as follows: active = hit-call score of the fitted dose curve at least 0.9, where 1 is the maximum; inactive = score below 0.9.
Assay: CCTE_Mundy_HCI_hNP1_Casp3_7: CCTE's Caspase-Glo 3/7 Assay in human neuroprogenitor cells for Apoptosis, Mundy Lab (AID 2284240)
Method: CCTE_Mundy_HCI_hNP1_Casp3_7 is a multiplexed, cell-based-readout assay that uses neural stem cells derived from a neuroepithelial cell lineage of WA09 embryonic cells with measurements taken at […] after chemical dosing in a microplate: 96-well plate.CCTE_Mundy_HCI_hNP1_Casp3_7 is one component of the CCTE_Mundy_HCI_hNP1_Casp3_7 assay. It measures apoptosis related to caspase activation using Luminescent Reporter.Data from the assay component CCTE_Mundy_HCI_hNP1_Casp3_7 was analyzed at the endpoint CCTE_Mundy_HCI_hNP1_Casp3_7_gain in the positive analysis fitting direction relative to DMSO as the negative control and baseline of activity. Using a type of viability reporter, gain -of-signal activity can be used to understand viability effects.
Human neural progenitor cells (hNP1) were obtained as cryopreserved cells from ArunA Biomedical, Athens Georgia. Cells are plated on pre-coated poly-L-ornithine/laminin clear bottom and opaque 96 well plates (day 0). Plates are placed in a 37 °C, 5% CO2 incubator for 40 to 44 hours at which time plates are removed from the incubator and 10 uL of a freshly made chemical solution is added to each well. Apoptosis was measured based on detection of activated caspase-3/7 using the Caspase-Glo 3/7 assay kit (Promega). Twenty-four hours after chemical treatment, 50ul of Caspase-Glo 3/7 assay buffer was added to each well and the plate incubated for 30min at room temperature. Luminescence was then recorded in each well using a FLUOstar Optima plate reader.

Row | SMILES | outcome
1 | OCCCC(F)(F)C(F)(F)C(F)(F)C(F)(F)C(F)(F)C(F)(F)C(F)(F)C(F)(F)F | inactive
2 | O=C(O)C(F)(F)C(F)(F)C(F)(F)OC(F)(F)F | inactive
3 | O=C(O)CCC(F)(F)C(F)(F)C(F)(F)C(F)(F)C(F)(F)C(F)(F)C(F)(F)F | inactive
4 | NC(O)(C(F)(F)F)C(F)(F)F | inactive
5 | OCCCCC(F)(F)C(F)(F)C(F)(F)C(F)(F)F | inactive
6 | CCN(CCO)S(=O)(=O)C(F)(F)C(F)(F)C(F)(F)C(F)(F)C(F)(F)C(F)(F)C(F)(F)C(F)(F)F | inactive
7 | O=C(F)C1(F)C(F)(F)C(F)(F)C(F)(F)C(F)(F)C1(F)F | inactive
8 | O=C(O)CCC(F)(F)C(F)(F)C(F)(F)F | inactive
9 | NC(=O)C(F)(F)C(F)(F)C(F)(F)C(F)(F)C(F)(F)C(F)(F)C(F)(F)F | inactive
10 | C=CC(=O)OCC(F)(F)C(F)(F)C(F)(F)COC(=O)C=C | inactive
11 | NC(=O)C(F)(F)C(F)(F)C(F)(F)C(F)(F)C(N)=O | inactive
12 | O=C(O)C(F)(F)C(F)(F)C(F)(F)OC(F)(C(F)(F)F)C(F)(F)F | inactive
13 | O=S(=O)(O)CCC(F)(F)C(F)(F)C(F)(F)C(F)(F)C(F)(F)C(F)(F)C(F)(F)C(F)(F)F | inactive
